The values that follow come from PubChem BioAssay (NCI).

The panel holds about 83,000 compounds, 20% with a hit somewhere; the sample as a whole holds those more often.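 Note: values are percent growth. 100 is the growth of untreated cells, values between 100 and 0 indicate rising inhibition; between -100 and 0 indicates cell death.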 Active and inactive are the calls of the source. Rule for the calls: active = growth percent below 10; inactive = the rest.

For this assay, the system named is IGROV1 ovarian. The assay is described as follows: NCI-60 one-dose screen, 48 h (100 = growth as untreated, 0 = no growth, -100 = all killed). To be noted: 10 µM unless noted.
For `O=C(Nc1nc2ccccc2s1)Nc1ccccc1Cl`, the growth was 79.4% (inactive).
To `Cc1ccc(C(=O)Nc2cc(-n3ccnc3C)cc(C(F)(F)F)c2)cc1C#Cc1cnc2cccnn12` belongs 4.66% (active).
Turning to `O=C(c1ccc(O)cc1)C1[C@H](c2ccc(Cl)cc2)[C@@H](c2ccccc2)NC12C(=O)Nc1ccccc12` (stereo partly drawn), the growth was 3.49% (active).
For `COc1ccc(-c2nc3ccc(-c4nnc(SCC(=O)Nc5ccc(/C(C)=N\O)cc5)o4)cc3[nH]2)cc1` the value was 69.6% (inactive).
On to `C[C@H]1[C@@H](CC(=O)N[C@@H](Cc2coc3ccccc23)B(O)O)O[C@@H]2OC3(C)CC[C@H]4[C@H](C)CC[C@@H]1[C@@]24O3`, for which the growth was 9.89% (active).
To `Cc1cc(C(NC(=O)C2CC3(CC(Nc4cccc5c4C(=O)N(C4CCC(=O)NC4=O)C5=O)C3)C2)c2ccc3c(c2)OC(F)(F)O3)c(O)c2ncccc12` (stereo not drawn) belongs 6% (active); to `NC(=O)c1ccc(-c2ccc3ncnc(N4CCc5cc(F)c(Cl)cc54)c3c2)cn1`, 2.18% (active); to `CCN1C(=O)N(CC)C2NNC(Sc3c(C(=O)O)c4ccccc4n(CCC(C)C)c3=O)=NC21` (stereo not drawn), 17.3% (inactive).
`COc1ccc2[nH]c(O)c(N=Nc3nc(-c4ccc(Cl)cc4)cs3)c2c1`: the growth was -3.99% (active).
For `CC[C@]12C=CCN3CC[C@@]4(c5ccc(OC)cc5N(C)[C@H]4[C@@](O)(C(=O)OC)[C@@H]1OC(=O)CCCC[P+](c1ccc(F)cc1)(c1ccc(F)cc1)c1ccc(F)cc1)[C@@H]32` the value was -42.8% (active).
For `COc1cccc(/C=C/c2nc3ccccc3c(=O)n2CC(=O)Nc2ccccc2)c1` the value was 61% (inactive).
With `O=C(c1ccc(Cl)cc1)C1[C@H](c2ccccc2Cl)[C@@H](c2ccccc2)NC12C(=O)Nc1ccc(Br)cc12` (stereo partly drawn), the growth is -59.8% (active).
For `O=C(CSc1nnc(-c2ccc(-c3nc4ccc(Cl)cc4[nH]3)cc2)o1)Nc1ccc(Cl)cc1` the value was 51.2% (inactive); for `N#Cc1c(NC(=O)N2CCOCC2)n(-c2ccc(OC(F)(F)F)cc2)c2cc(F)ccc12`, 105% (inactive).
`O=C(N/N=C/c1ccc(Cl)o1)c1[nH]c2ccc(Br)cc2c1-c1ccccc1`: the growth was 5.37% (active).
In the case of `CC1=C(C(=O)OCc2ccccc2)C(c2cccc3ccccc23)n2c(nc3ccccc32)N1` (stereo not drawn), the growth is 31.3% (inactive).
For `CC1=NN(C2=NC(=O)C(CC(=O)Nc3ccccc3C(F)(F)F)S2)C(c2ccc(N(C)C)cc2)C1` (stereo not drawn) the value was 59.2% (inactive); for `CN1C(=O)C2(C(C#N)=C(c3ccc(Cl)cc3)Nc3c2c(-c2ccccc2)nn3-c2ccccc2)c2ccccc21` (stereo not drawn), 98% (inactive).
For `O=[N+]([O-])c1cccc(-c2nnc3c(/C=C/c4ccc(F)cc4)nc4ccccc4n23)c1` the value was 109% (inactive); for `COC(=O)c1cc(C(C)=O)n2c3ccccc3c3ccccc3c12`, 41.5% (inactive).
For `CCCCCCCOc1ccc(S(=O)(=O)Nc2ccc(C)c(F)c2C(=O)O)cc1` the value was 109% (inactive); for `COc1ccc2[nH]cc(-c3cc4nc(-c5cn(C)c6ncc(Br)cc56)cc(N)n4n3)c2c1`, -77.3% (active); for `COc1ccc2c(c1)N=c1c-2cc2c(O)[nH]c(=S)n2c1=O`, 50% (inactive).
On to `CC(C)C[C@H](NC(=O)[C@@H]1CCCCCCCCCCC(=O)N[C@@H](CC(=O)N2CCC[C@@H]2C2CCCC2)C(=O)N1)B(O)O`, for which the growth was -58.2% (active).
For `O=C1NC(=S)/C(=C/c2cn(-c3ccccc3)nc2-c2ccccc2)S1` the value was 29.1% (inactive); for `CN(C)C(=O)c1cc(-c2ccc3ncnc(N4CCc5cc(F)c(Cl)cc54)c3c2)cnc1N`, -62.5% (active).
To `N#C/C(=C/c1ccc(Cl)cc1)c1nnc(NC(=O)c2ccc(-n3c(=O)[nH]c4ccccc4c3=O)cc2)s1` belongs 80.9% (inactive); to `COc1c(B(O)O)cc(F)cc1-c1nc2c(F)cc3[nH]ncc3c2c2c1CCCC2`, 14.6% (inactive); to `O=C(CSc1nc2sc3c(c2c(=O)n1-c1ccc(Cl)cc1)CCCC3)NNC(=O)c1ccc(Br)cc1`, 60.3% (inactive).
As to `CN(C)c1ccc(/C=C/c2n(Cc3ccc4ccccc4c3)c3ccccc3[n+]2Cc2ccc3ccccc3c2)cc1`, the growth is -75.9% (active).
Take `COc1ccc2[nH]c(=O)cc(-n3ncc(C(=O)/C=C/c4cc(OC)c(OC)c(OC)c4)c3C)c2c1`: the growth was -0.815% (active).
On to `COc1ccc(C(=O)C[n+]2cccc3c4ccccc4ccc32)cc1`, for which the growth is 67.4% (inactive).
To `CN1CCc2c(sc3ncnc(N/N=C/c4cccc(Cl)c4Cl)c23)C1` belongs 10.6% (inactive).
